Experimental data published in the supplement of paper PMC6555819.

The sequences below were run on LXRa homodimer (NR concentration 270 nM) (assay: PBM binding z-score (relative to random genomic background probes); higher = stronger binding; sequences stand for … in GC…GCGATTGACAGCGTAGAATGAAGG).
Procedure, shortened: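 Custom Agilent 4×180K protein-binding microarrays carried double-stranded probes, each with a 34-nt variable region. These regions held direct-repeat seeds, single-nucleotide variants, half-site ablations and random human genomic background sequences. Ligand-free nuclear receptor dimers were incubated on the arrays for 1 h, antibodies against each partner (one per run) detected binding, and scanned fluorescence was regression-normalized. Binding z-scores take the random background probes as reference.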
In the case of ACCGAAAGGTCGAGGTGAGTATAGAGAAAGGGAA, the PBM binding z-score is reported as -0.000757.
Sequence CCTAGCAGGCCAATCTGGGTCACTCATGGCTTGA has a PBM binding z-score of -0.409.
With CCTTACGGGTCACTCCAGGTTATAGCATCGGAGT the PBM binding z-score was 1.97.
Sequence CGAATTAGGTCATCCAGGACAGTGAATACATTGA has a PBM binding z-score of 0.829.
For CAAACTAGGTCAAAGTCAAAGTCGGTTTGTGCCA, the PBM binding z-score was 0.899.
Work on TCTTGTAGATCAAACGTTAAGAAAGCCGAAGCCT yielded a PBM binding z-score of -0.0781.
For TCTTGTAGATCAACAGGAGGTTAGGAAAGATCGA, the PBM binding z-score was -0.326.
With CAAACTAGGTCAAGAGTTCAAAGTCCGCTTCCCG the PBM binding z-score was 6.24.
In the case of CCCAGTAGGTTATGGGGCATTCAGGCAACGGTGA, the PBM binding z-score is reported as -0.205.
In the case of CGTCCAATGTCAGCAGGTCAGTGAAAGCGACGTG, the PBM binding z-score is reported as -0.0257.
Work on ATCGAAAGGACGACGAGGTGAGTATACACCGTTT yielded a PBM binding z-score of -0.204.
Sequence ATATGCAGGTTAGCTGGGGTCATTCAGACTAGGC has a PBM binding z-score of 3.01.
TTACCAAGGTGAAGGTCGTTGACCCCTCTGTAGA gave a PBM binding z-score of 2.15.
Work on CCTTACGGGTCACGAGGTTAAAGCACGACGAGCG yielded a PBM binding z-score of 0.696.
For GCGACTGGGGCAAAGCAGGTTAACATAAGGTTGG, the PBM binding z-score was -0.346.
In the case of ATATGTAGGTTATCGGGTCATTGAGTTTGCGCAT, the PBM binding z-score is reported as 1.69.
For CCTAGCTGGTCAGGAGGTCACACACCGGATATGA, the PBM binding z-score was 1.44.
TCTTGTAGATCCATAGAGGTTAAGAAAGTGCGCT showed a PBM binding z-score of -0.138.
Sequence TAGCCTGGGTCATTGGGCCAGTATAGTACGCATC has a PBM binding z-score of -0.677.
For TTACCAAGGTGAAGGTCTTTGATCCCTCTGTAGA, the PBM binding z-score was -0.405.
ACAAGTTGGTCAGCTGAGGTCACACACAATTCGG was tested, and the PBM binding z-score was 2.34.
In the case of CGCACTAGGTCAAGGACAGTGAATCTCCGCACGC, the PBM binding z-score is reported as 0.266.
